Laboratory results taken from PubChem BioAssay AID624449 (Southern Research Specialized Biocontainment Screening …, 2012).
Measured potencies and affinities stand elsewhere. Active and inactive are the calls of the source. The rule behind the calls is not given here.

Assay: VEEV TC-83 cytopathic effect inhibition, confirmation, cell-based, TC-83 strain, set 6 (AID 624449)
Conditions: VEEV TC-83 infected cells; series mostly up to 25 µM; inhibition: at the top concentration

Structure (SMILES) | inhibition
COc1ccccc1-n1c(CN2CCNCC2)nc2ccc([N+](=O)[O-])cc2c1=O | 5.2% (inactive)
CCN1CCN(Cc2nc3ccc(C(=O)O)cc3c(=O)n2-c2ccccc2)CC1 | -5.4% (inactive)
CCN1CCN(Cc2nc3ccc([N+](=O)[O-])cc3c(=O)n2C)CC1 | -5.13% (inactive)
